Sampled rows, rich in hits. Any-hit rate of the full collection: about 0.55%.
TCR act: activators of T cell receptors; 330,000 tested, under 10 active; Potency, µM (titrated, usually from 9.22 µM), without a hit: at the highest dose activation of IL-2 secretion, most hits filed as activators; AID 504894; primary human leukocytes, anti-CD3, IL-2 HTRF, 48 h; note: % of control where 0% means no effect
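1) Mix primary human leukocytes, a-CD3 beads and compound. 2) Incubate 48 hr. 3) Add HTRF IL-2 reagents (a-IL-2-K, a-IL-2-d2).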
GRP78 ERSR act: inducers of ER stress response in human glioma cells | U87-MG GRP78 promoter luciferase reporter, 16 h | 420,000 tested, 0.02% active | AID 602332 | Potency, µM, inactives show at the highest dose activation, most hits filed as activators; note: potency is the fitted concentration of half-maximal effect; series mostly up to about 76 µM; % of control where 0% means no effect; nearly all actives have a fitted effect of over 35% in size
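ERSR induction read as luciferase luminescence (Bright-Glo, 10 min at room temperature) in stably transfected human U87-MG glioma cells exposed to compounds for 16 h, using GRP78 as sensor.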
TSHR antagonist: human thyrotropin receptor antagonism. P16473. TSHR-expressing cells, TSH-stimulated cAMP HTRF, 2 h; stronger effect = lower value. activity change, negative = inhibition, % at 11.5 µM. 330,000 tested, 0.2% active;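 active = activity change below a set negative limit, meaning inhibition stronger than a set level, cut at about -70% in these data; inconclusive = activity change between two set negative limits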; note: % is set by controls: 0 for no effect and ±100 for the full control effect
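Read-out is FRET at 665 nm (cryptate excitation 337 nm) from a cryptate-tagged anti-cAMP antibody, competed by cell cAMP against cAMP-d2. Compounds are tested on freshly harvested TSHR cells challenged with 4nM TSH (EC80) for 2 hours at 37 deg C.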
LDHA inh: LDHA (human) enzyme inhibition | AID 1347041 | activity change, % (values are at about 110 or 230 µM) | P00338 | 480,000 tested, 0.15% active | purified LDHA, NADH/diaphorase-resazurin fluorescence; stronger effect = lower value; in the data active = activity change below about -30%; inconclusive = mostly about -25% to -30%;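 note: plate controls were DMSO wells for no effect and wells without enzyme for full effect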
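Human LDH5 (2 nM) was incubated with 0.06 mM NADH and 0.2 mM pyruvate for 5 min at room temperature in Tris pH 7.4. Remaining NADH was coupled through diaphorase/resazurin, and resorufin fluorescence was read at 0 and 20 min.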
RGS4 inh: human RGS4 inhibition | Transcreener GDP fluorescence polarization, RGS4-accelerated GTP hydrolysis | Potency, µM (highest dose often 114 µM), for the others: at the highest dose activity change, negative = inhibition, hits mostly inhibitors | 390,000 tested, 0.039% active | AID 504845; note: potency is the fitted concentration of half-maximal effect; % is set by controls: 0 for no effect and ±100 for the full control effect; nearly all actives have a fitted effect of over 75% in size
Target sequence (P49798 whole entry, looked up): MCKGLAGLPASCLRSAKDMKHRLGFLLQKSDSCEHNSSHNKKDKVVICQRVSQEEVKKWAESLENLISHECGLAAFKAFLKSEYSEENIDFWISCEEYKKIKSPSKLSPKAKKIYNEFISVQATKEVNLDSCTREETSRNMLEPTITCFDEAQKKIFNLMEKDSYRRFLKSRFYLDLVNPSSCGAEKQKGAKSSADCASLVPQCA
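MLSMR compounds (23 nl, pin-transferred) preincubated 10 min at room temperature with a 500nM (2x) first reagent, then RGS4 at 900nM (2x) plus Transcreener GDP mix added; fluorescence polarization (620/688 nm) read before and after 90 min at 30 °C.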
pAkt inh: blocks phosphorylation of Akt; AID 651550; 360,000 tested, 0.32% active; Neuro2A IGF-stimulated pAkt S473 HTRF, 20 min; stronger effect = lower value; activity change, % for hits at 50 µM; in the data active = activity change below about -80%; inconclusive = mostly about -51% to -80%; note: % is set by controls: 0 for no effect and ±100 for the full control effect
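Neuro2A cells in DMEM with 0.5% FBS, overnight at 37 deg C, given compound at single 50 µM final, then IGF (6 nM final) for 20 min at 37 deg C. Lysed; phospho-Akt Ser473 by HTRF after 24 h, 665/615 ratio.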
Starred values were filed as active, the others as inactive; ! = not confirmed by another sample; [ ] = remark or other dose. Unless noted, calls come from the whole dose curve; as a rule, active = well fitted curve in the direction sought with a large enough effect; inconclusive = small, poorly fitted or top-dose-only effect, or another doubt; inactive = no such curve, though single readings can be large; an effect the other way counts as inactive or inconclusive.

What do the screens show for `S=C(NCCc1ccccc1)N1Cc2cc(-c3ccccc3)ccc2-n2nncc2C1`?
GRP78 ERSR act: -4.4%; LDHA inh: -6.0; pAkt inh: inactive

Results for O=c1c2ccccc2nc(CSc2ncnc3nc[nH]c23)n1-c1ccccc1Cl ?
TCR act: 0.5%[46.1 µM]; GRP78 ERSR act: -1.7%; TSHR antagonist: -1.8; LDHA inh: -3.9; RGS4 inh: -12.2%; pAkt inh: inactive

How did Cc1ccc(-c2cc(-c3ccccc3)cc(-c3ccccc3)[n+]2-c2ccccc2)cc1 do in these assays?
TCR act: 0.4%; GRP78 ERSR act: -11.4%; TSHR antagonist: -94.0*; LDHA inh: -12.7; RGS4 inh: 1.6%; pAkt inh: inactive

What do the screens show for `Cc1cc(C(=O)CCl)c(C)[nH]1`?
LDHA inh: 3.5

Results for FC(F)Oc1ccc(CNCCc2c[nH]c3ccccc23)cc1 ?
LDHA inh: -1.5

Results for CCOc1ccc(N2C(=O)/C(=C/c3ccco3)C(=O)NC2=S)cc1 ?
TCR act: -9.8%; GRP78 ERSR act: -5.6%; TSHR antagonist: -12.0; LDHA inh: -36.9*; RGS4 inh: -106.5%; pAkt inh: inactive

How did c1ccc(-c2cc(-c3ccccc3)[n+](-c3ccccc3)c(-c3ccccc3)c2)cc1 do in these assays?
TCR act: 1.4%; GRP78 ERSR act: -13.9%; TSHR antagonist: -78.1*; LDHA inh: -9.9; RGS4 inh: 3.5%; pAkt inh: inactive

How did COc1ccccc1CN1CCN(C(=O)COc2ccc3ccccc3c2)CC1 do in these assays?
TCR act: -0.6%; GRP78 ERSR act: -3.3%; TSHR antagonist: -3.0; LDHA inh: -4.5; RGS4 inh: -15.2%; pAkt inh: inactive

What do the screens show for `COc1ccccc1CN1CCN(Cc2ccc(Cl)cc2)CC1`?
TCR act: -1.2%; GRP78 ERSR act: -4.2%; TSHR antagonist: 0.6; LDHA inh: -34.4*; RGS4 inh: 7.8%; pAkt inh: inactive

Results for O=C(COC(=O)CCc1nc2ccccc2s1)Nc1ccc(Cl)cc1C(=O)c1ccccc1 ?
LDHA inh: -1.6

What do the screens show for `CCOC(=O)CNC(=O)N1Cc2ccccc2-n2nncc2C1`?
GRP78 ERSR act: -5.7%; LDHA inh: -33.2*; pAkt inh: inactive

How did O=[N+]([O-])c1ccc(Sc2nc3ccccc3o2)c([N+](=O)[O-])c1 do in these assays?
GRP78 ERSR act: -14.1%; TSHR antagonist: -71.1*; LDHA inh: 3.3; RGS4 inh: -28.0%; pAkt inh: inactive

What do the screens show for `N#Cc1c(-c2cccc(-c3no[n+]([O-])c3C#N)c2)no[n+]1[O-]`?
LDHA inh: 2.6

How did O=c1c2ccccc2nc(CSc2ncnc3nc[nH]c23)n1-c1ccccc1 do in these assays?
TCR act: -7.5%; GRP78 ERSR act: -2.1%; TSHR antagonist: 5.0; LDHA inh: -8.8; RGS4 inh: inconclusive; pAkt inh: -84.0%*

What do the screens show for `Cc1ccc(CN2CCN(Cc3ccccc3F)CC2)cc1`?
TCR act: -10.6%; GRP78 ERSR act: -2.0%; TSHR antagonist: -5.9; LDHA inh: -34.9*; RGS4 inh: -2.8%[56.9 µM]; pAkt inh: inactive

Results for Fc1ccc(C(OCCN2CCN(CCCc3ccccc3)CC2)c2ccc(F)cc2)cc1 ?
TCR act: -9.9%; GRP78 ERSR act: -7.9%; TSHR antagonist: -8.0; LDHA inh: 1.2; RGS4 inh: 37.7µM*!

Results for CCOc1ccccc1CN1CCN(c2ccccc2)CC1 ?
LDHA inh: 4.7

How did Cc1ccc(CN(CCc2ccccc2)Cc2ccccc2)o1 do in these assays?
LDHA inh: 2.8

What do the screens show for `O=[N+]([O-])c1ccc(N2CC2)c([N+](=O)[O-])c1`?
TCR act: 0.9%; GRP78 ERSR act: -2.6%; LDHA inh: -7.6; RGS4 inh: -1.1%; pAkt inh: inactive

Results for COc1ccc(CN2CCN(Cc3ccccc3OC)CC2)cc1 ?
TCR act: -0.3%; GRP78 ERSR act: -6.6%; TSHR antagonist: 24.0; LDHA inh: -36.9*; RGS4 inh: -8.5%; pAkt inh: inactive

How did O=C(COc1ccc(Br)cc1)N1CCN(Cc2ccncc2)CC1 do in these assays?
TCR act: 11.1%; GRP78 ERSR act: 1.4%; TSHR antagonist: 1.5; LDHA inh: -38.8*; RGS4 inh: -41.2%; pAkt inh: inactive

Results for CCOC(=O)N(c1ccccc1)P1(=S)OCCO1 ?
TCR act: 1.3%; GRP78 ERSR act: -2.2%; TSHR antagonist: 1.8; LDHA inh: -1.7; RGS4 inh: -28.1%; pAkt inh: -110.0%*

What do the screens show for `NCC(O)c1cc(O)c(O)cc1F` (configuration not stated)?
TCR act: 4.4%; GRP78 ERSR act: -1.8%; TSHR antagonist: -18.7; LDHA inh: -13.9; RGS4 inh: 18.9µM*!; pAkt inh: inactive

Results for Cc1[nH]nc2c1C(c1ccc(-c3ccc(F)cc3)o1)SCC(=O)N2 (configuration not stated) ?
LDHA inh: 22.5

What do the screens show for `CCOc1ccc(N2C(=O)NC(=O)/C(=C\c3ccccc3[N+](=O)[O-])C2=O)cc1`?
TCR act: -2.0%; GRP78 ERSR act: -2.4%; TSHR antagonist: 6.0; LDHA inh: -52.7*; RGS4 inh: inconclusive; pAkt inh: inactive

Results for CC/C(=C\C=C\[C@@H]1C=C[C@@H]2CCC[C@H]2[C@@H]1C(=O)c1ccc[nH]1)[C@@H]1O[C@@H]([C@@H](C)C(=O)O)CC[C@@H]1C ?
TCR act: 5.6%[46.1 µM]; GRP78 ERSR act: inconclusive; TSHR antagonist: -72.2*; LDHA inh: 3.0; RGS4 inh: -19.4%; pAkt inh: inactive

How did S=C(NCCc1ccccc1)N1Cc2ccccc2-n2nncc2C1 do in these assays?
GRP78 ERSR act: -1.2%; LDHA inh: -36.4*; pAkt inh: inactive

How did Cc1cccc(-n2c(/C=C/c3ccco3)nc3ccccc3c2=O)c1 do in these assays?
LDHA inh: 6.4

What do the screens show for `c1ccc(CCCN2CCN(CCOC(c3ccccc3)c3ccccc3)CC2)cc1`?
TCR act: 3.0%; GRP78 ERSR act: -6.9%; TSHR antagonist: 5.1; LDHA inh: 3.0; RGS4 inh: 1.1%[56.9 µM]; pAkt inh: inactive

How did COc1cc(CNC2CN3CCC2CC3)ccc1OCc1c(F)cccc1Cl (configuration not stated) do in these assays?
LDHA inh: 3.9

Results for CC(N)Cc1ccc(N(C)C)cc1 (configuration not stated) ?
LDHA inh: -6.5

From PubChem BioAssay
